Measured values published in PubChem BioAssay (NCI).
About 79,000 compounds went through this panel and 15% of them were active in at least one assay; those are over-represented in the sample as a whole. A number with no mark means an inactive call. Active and inactive are the calls of the source. No stated cut-off is given here; in the data, active means growth inhibition above about 70%; inactive means the rest.

Legend:
[1] = NCI Yeast Anticancer Drug Screen. Data for the rad52 strain (AID 147);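 further: 0% = growth of vehicle-treated control cultures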; details: S. cerevisiae rad52 mutant growth inhibition, stronger effect = higher value
Procedure, shortened: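 Here a repair-compromised yeast strain receives each compound; its growth is then quantified and normalised to vehicle-only controls.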

[2] = NCI Yeast Anticancer Drug Screen. Data for the wt1 strain (AID 149);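 further: 0% = growth of vehicle-treated wt1 cultures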; details: S. cerevisiae wt1 strain (SPY 50644) growth inhibition, stronger effect = higher value
Procedure, shortened: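 Measured: growth of wt1 yeast under compound versus vehicle treatment, reported as inhibition.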

[3] = NCI Yeast Anticancer Drug Screen. Data for the rad50EPP+ strain (AID 151);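 further: 0% = growth of vehicle-treated control cultures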; details: S. cerevisiae rad50 mutant strain, stronger effect = higher value
Procedure, shortened: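 Read-out is yeast growth inhibition relative to vehicle; cells used were the rad50EPP+ strain.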

[4] = NCI Yeast Anticancer Drug Screen. Data for the mgt1 strain (AID 153); details: S. cerevisiae mgt1 mutant growth inhibition, stronger effect = higher value
Procedure, shortened: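 Measured: inhibition of mgt1 yeast growth by compound, normalized to vehicle-treated cultures.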

[5] = NCI Yeast Anticancer Drug Screen. Data for the rad50 strain (AID 155);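 further: 0% = growth of vehicle-only cultures of the same strain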; details: S. cerevisiae rad50 strain growth inhibition, stronger effect = higher value
Procedure, shortened: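 Growth of the mutant yeast was measured after compound exposure and referenced to vehicle-treated cultures.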

[6] = NCI Yeast Anticancer Drug Screen. Data for the mec2-1 strain (AID 157); details: S. cerevisiae mec2-1 strain, stronger effect = higher value
Procedure, shortened: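 Using mec2-1 yeast: add compound, measure growth, express inhibition versus vehicle-treated cultures.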

[7] = NCI Yeast Anticancer Drug Screen. Data for the rad14 strain (AID 159);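 further: 0% = growth of vehicle-treated control cultures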; details: S. cerevisiae rad14 strain growth inhibition, stronger effect = higher value
Procedure, shortened: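 Here, inhibition of yeast growth was measured after compound exposure, using a strain with a genetic defect in DNA damage repair and vehicle-treated cultures as the reference.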

[8] = NCI Yeast Anticancer Drug Screen. Data for the sgs1 mgt1 strain (AID 161);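 further: 0% = growth of cultures given vehicle only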; details: S. cerevisiae sgs1 mgt1 strain, stronger effect = higher value
Procedure, shortened: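 Growth of a repair-deficient yeast mutant was monitored after compound treatment and expressed as inhibition relative to vehicle-treated cultures.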

[9] = NCI Yeast Anticancer Drug Screen. Data for the CLN2oe strain (AID 163);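 further: 0% = growth of vehicle-only control cultures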; details: S. cerevisiae CLN2oe strain, stronger effect = higher value
Procedure, shortened: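 Whole-cell yeast growth assay. A strain engineered for altered cell-cycle control received compound, and inhibition relative to vehicle-treated cultures was recorded.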

[10] = NCI Yeast Anticancer Drug Screen. Data for the cln2 rad14 strain (AID 165);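 further: 0% = growth equal to vehicle treated cultures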; details: S. cerevisiae cln2 rad14 strain, stronger effect = higher value
Procedure, shortened: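 Yeast strain cln2 rad14, bearing defects in cell cycle control and DNA repair, serves as the test system; values reflect growth inhibition compared with vehicle.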

[11] = NCI Yeast Anticancer Drug Screen. Data for the bub3 strain (AID 167); details: S. cerevisiae bub3 mutant strain, stronger effect = higher value
Procedure, shortened: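 Whole-cell yeast assay. The mutant strain was incubated with compounds, and growth inhibition was determined by comparison with vehicle-treated cells.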

[12] = NCI Yeast Anticancer Drug Screen. Data for the wt2 strain (AID 169);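 further: 0% = growth of vehicle-treated yeast cultures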; details: S. cerevisiae wt2 strain growth inhibition, stronger effect = higher value
Procedure, shortened: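 Treated yeast vs. vehicle-treated yeast: growth inhibition determined.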

[13] = NCI Yeast Anticancer Drug Screen. Data for the mlh1 strain (AID 171);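 further: 0% = growth of vehicle-treated control cultures of the same strain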; details: S. cerevisiae mlh1 strain growth inhibition, stronger effect = higher value
Procedure, shortened: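 A yeast strain with a defined genetic lesion serves as the test organism. Cultures receive compound or vehicle, and growth is measured.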

[14] = NCI Yeast Anticancer Drug Screen. Data for the sgs1 strain (AID 173);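 further: 0% = growth of vehicle-only control cultures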; details: S. cerevisiae sgs1 mutant, stronger effect = higher value
Procedure, shortened: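 A genetically defined yeast mutant is incubated with the test compound, and its growth is compared to that of the same strain given vehicle.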

[15] = NCI Yeast Anticancer Drug Screen. Data for the mlh1 rad18 strain (AID 175); details: S. cerevisiae mlh1 rad18 strain growth inhibition, stronger effect = higher value
Procedure, shortened: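 Steps: expose repair-defective yeast to compound; measure growth; express inhibition against vehicle-treated controls.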

[16] = NCI Yeast Anticancer Drug Screen. Data for the rad18 strain (AID 177); details: S. cerevisiae rad18 mutant growth inhibition, stronger effect = higher value
Procedure, shortened: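 Measured value is growth inhibition of a yeast strain bearing a DNA repair alteration, referenced to vehicle-treated cells.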

[17] = at 5.0 µM (retest, dose inferred, filed as 0.5)
[18] = at 50.0 µM (retest, dose inferred, filed as 5.0)

With `C(CCSC1=NCCN1)CSC1=NCCN1` (tested in a mixture with another compound) as the molecule, how does the growth inhibition ([1]; at 1.2 µM) read?
Its growth inhibition is 20%.

What about the growth inhibition ([1]; at 3.7 µM) of the same molecule?
The growth inhibition was 39%.

What about the growth inhibition ([1]; at 11.0 µM) of the same molecule?
The growth inhibition was 79% (active).

And the growth inhibition ([1]; at 33.0 µM)?
The growth inhibition was 99% (active).

And the growth inhibition ([1]; at 100.0 µM)?
The growth inhibition was 99% (active).

And the growth inhibition ([2]; at 1.2 µM)?
The growth inhibition was -3%.

What about the growth inhibition ([2]; at 3.7 µM) of the same molecule?
The growth inhibition was 9%.

And the growth inhibition ([2]; at 11.0 µM)?
The growth inhibition was 41%.

And the growth inhibition ([2]; at 33.0 µM)?
The growth inhibition was 99% (active).

And the growth inhibition ([2]; at 100.0 µM)?
The growth inhibition was 99% (active).

What about the growth inhibition ([3]; at 1.2 µM) of the same molecule?
Its growth inhibition is 30%.

And the growth inhibition ([3]; at 3.7 µM)?
The growth inhibition was 46%.

And the growth inhibition ([3]; at 11.0 µM)?
Its growth inhibition is 78% (active).

And the growth inhibition ([3]; at 33.0 µM)?
Its growth inhibition is 73% (active).

What about the growth inhibition ([3]; at 100.0 µM) of the same molecule?
The growth inhibition was 99% (active).

What about the growth inhibition ([4]; at 1.2 µM) of the same molecule?
Its growth inhibition is -2%.

What about the growth inhibition ([4]; at 3.7 µM) of the same molecule?
The growth inhibition was 18%.

And the growth inhibition ([4]; at 11.0 µM)?
Its growth inhibition is 89% (active).

What about the growth inhibition ([4]; at 33.0 µM) of the same molecule?
Its growth inhibition is 99% (active).

What about the growth inhibition ([4]; at 100.0 µM) of the same molecule?
Its growth inhibition is 98% (active).

And the growth inhibition ([5]; at 1.2 µM)?
Its growth inhibition is 21%.

And the growth inhibition ([5]; at 3.7 µM)?
The growth inhibition was 44%.

And the growth inhibition [5, 17]?
The growth inhibition was 59%.

And the growth inhibition ([5]; at 11.0 µM)?
Its growth inhibition is 83% (active).

What about the growth inhibition ([5]; at 33.0 µM) of the same molecule?
The growth inhibition was 99% (active).

And the growth inhibition [5, 18]?
The growth inhibition was 98% (active).

And the growth inhibition ([5]; at 50.0 µM)?
The growth inhibition was 99.2% (active).

What about the growth inhibition ([5]; at 100.0 µM) of the same molecule?
Its growth inhibition is 98% (active).

And the growth inhibition ([6]; at 1.2 µM)?
The growth inhibition was 5%.

And the growth inhibition ([6]; at 3.7 µM)?
The growth inhibition was 28%.

What about the growth inhibition [6, 17] of the same molecule?
The growth inhibition was 43%.

What about the growth inhibition ([6]; at 11.0 µM) of the same molecule?
The growth inhibition was 94% (active).

What about the growth inhibition ([6]; at 33.0 µM) of the same molecule?
Its growth inhibition is 99% (active).

What about the growth inhibition [6, 18] of the same molecule?
The growth inhibition was 99% (active).

And the growth inhibition ([6]; at 50.0 µM)?
Its growth inhibition is 99.5% (active).

What about the growth inhibition ([6]; at 100.0 µM) of the same molecule?
The growth inhibition was 99% (active).

And the growth inhibition ([7]; at 1.2 µM)?
The growth inhibition was 5%.

What about the growth inhibition ([7]; at 3.7 µM) of the same molecule?
Its growth inhibition is 27%.

What about the growth inhibition ([7]; at 11.0 µM) of the same molecule?
The growth inhibition was 99% (active).

And the growth inhibition ([7]; at 33.0 µM)?
The growth inhibition was 99% (active).

What about the growth inhibition ([7]; at 100.0 µM) of the same molecule?
Its growth inhibition is 99% (active).

And the growth inhibition [8, 17]?
Its growth inhibition is 73% (active).

And the growth inhibition [8, 18]?
Its growth inhibition is 99% (active).

And the growth inhibition ([8]; at 50.0 µM)?
The growth inhibition was 99.5% (active).

What about the growth inhibition ([9]; at 1.2 µM) of the same molecule?
The growth inhibition was -5%.

And the growth inhibition ([9]; at 3.7 µM)?
The growth inhibition was 6%.

What about the growth inhibition ([9]; at 11.0 µM) of the same molecule?
The growth inhibition was 29%.

And the growth inhibition ([9]; at 33.0 µM)?
The growth inhibition was 97% (active).

What about the growth inhibition ([9]; at 100.0 µM) of the same molecule?
The growth inhibition was 98% (active).

And the growth inhibition [10, 17]?
Its growth inhibition is 16%.

And the growth inhibition [10, 18]?
The growth inhibition was 98% (active).

And the growth inhibition ([10]; at 50.0 µM)?
Its growth inhibition is 97.6% (active).

And the growth inhibition ([11]; at 1.2 µM)?
Its growth inhibition is -8%.

What about the growth inhibition ([11]; at 3.7 µM) of the same molecule?
The growth inhibition was 12%.

What about the growth inhibition [11, 17] of the same molecule?
The growth inhibition was 5%.

And the growth inhibition ([11]; at 11.0 µM)?
The growth inhibition was 94% (active).

And the growth inhibition ([11]; at 33.0 µM)?
The growth inhibition was 99% (active).

And the growth inhibition [11, 18]?
The growth inhibition was 98% (active).

And the growth inhibition ([11]; at 50.0 µM)?
The growth inhibition was 99% (active).

And the growth inhibition ([11]; at 100.0 µM)?
Its growth inhibition is 98% (active).

What about the growth inhibition ([12]; at 1.2 µM) of the same molecule?
The growth inhibition was -2%.

What about the growth inhibition ([12]; at 3.7 µM) of the same molecule?
Its growth inhibition is 10%.

And the growth inhibition ([12]; at 11.0 µM)?
Its growth inhibition is 63%.

And the growth inhibition ([12]; at 33.0 µM)?
The growth inhibition was 99% (active).

And the growth inhibition ([12]; at 100.0 µM)?
Its growth inhibition is 99% (active).

And the growth inhibition ([13]; at 1.2 µM)?
Its growth inhibition is 5%.

What about the growth inhibition ([13]; at 3.7 µM) of the same molecule?
Its growth inhibition is 20%.

And the growth inhibition ([13]; at 11.0 µM)?
The growth inhibition was 83% (active).

And the growth inhibition ([13]; at 33.0 µM)?
Its growth inhibition is 99% (active).

What about the growth inhibition ([13]; at 100.0 µM) of the same molecule?
The growth inhibition was 98% (active).

What about the growth inhibition ([14]; at 1.2 µM) of the same molecule?
The growth inhibition was 11%.

And the growth inhibition ([14]; at 3.7 µM)?
Its growth inhibition is 35%.

What about the growth inhibition ([14]; at 11.0 µM) of the same molecule?
The growth inhibition was 86% (active).

And the growth inhibition ([14]; at 33.0 µM)?
The growth inhibition was 99% (active).

What about the growth inhibition ([14]; at 100.0 µM) of the same molecule?
The growth inhibition was 99% (active).

What about the growth inhibition [15, 17] of the same molecule?
Its growth inhibition is 77% (active).

What about the growth inhibition [15, 18] of the same molecule?
Its growth inhibition is 98% (active).

What about the growth inhibition ([15]; at 50.0 µM) of the same molecule?
Its growth inhibition is 99% (active).

What about the growth inhibition ([16]; at 1.2 µM) of the same molecule?
The growth inhibition was 26%.

And the growth inhibition ([16]; at 3.7 µM)?
Its growth inhibition is 52%.

What about the growth inhibition ([16]; at 11.0 µM) of the same molecule?
The growth inhibition was 91% (active).

What about the growth inhibition ([16]; at 33.0 µM) of the same molecule?
The growth inhibition was 99% (active).

And the growth inhibition ([16]; at 100.0 µM)?
Its growth inhibition is 99% (active).
